Some test systems named below: SR leukemia; RPMI-8226 leukemia; OVCAR-5 ovarian; OVCAR-4 ovarian; SK-OV-3 ovarian; IGROV1 ovarian; OVCAR-3 ovarian; HS 578T breast; NCI/ADR-RES ovarian; T-47D breast; BT-549 breast; MDA-MB-435 melanoma; SW-620 colon; MCF7 breast; HCT-116 colon; HCC-2998 colon; KM12 colon; OVCAR-8 ovarian.
Common to all, as to experiment: NCI-60 one-dose screen, 48 h (100 = growth as untreated, 0 = no growth, -100 = all killed)
Holding throughout (conditions): 10 µM unless noted

The panel holds about 83,000 compounds, 20% with a hit somewhere; the sample as a whole holds those more often.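 Method: cells in 96-well plates; compound added at one concentration; 48 h incubation; percent growth measured; values under 10 scored active.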 A number with no mark means an inactive call. The source made the active and inactive calls.

Consider `COC(=O)c1c(C)nc(C)c2c1C(=O)C=C(NCc1ccccc1)C2=O`, for which the growth is 54.1% in the assay on SR leukemia; 88.4% in the assay with RPMI-8226 leukemia; 81.7% in the assay with OVCAR-5 ovarian; 64.6% with OVCAR-4 ovarian; 91.4% in the assay on SK-OV-3 ovarian; 66.7% in the assay with IGROV1 ovarian. Moreover, the growth is 44.1% in the assay with OVCAR-3 ovarian; 116% in the assay with HS 578T breast; 81.7% in the assay on NCI/ADR-RES ovarian; 82.2% in the assay with T-47D breast; 90% in the assay on BT-549 breast; 103% with MDA-MB-435 melanoma. In addition, the growth with SW-620 colon was 106%; in the assay on MCF7 breast, 76%; in the assay on HCT-116 colon, 76%; with HCC-2998 colon, 96.2%; in the assay with KM12 colon, 83%.
Consider `O=C1Nc2ccc(Cl)cc2/C1=C/c1ccc[nH]1`, for which the growth is 50.4% with SR leukemia; 101% in the assay with RPMI-8226 leukemia; 83.7% in the assay on OVCAR-5 ovarian; 44.3% with OVCAR-4 ovarian; 117% in the assay with SK-OV-3 ovarian; 58.2% with IGROV1 ovarian. Further, the growth in the assay with OVCAR-3 ovarian is 90.5%; in the assay on HS 578T breast, 114%; with T-47D breast, 13%; in the assay with BT-549 breast, 48.7%; in the assay with MDA-MB-435 melanoma it was 96.5%; in the assay with SW-620 colon it was 112%. Also, the growth is 16.2% in the assay with MCF7 breast, 87.1% with HCT-116 colon, 65.8% in the assay on HCC-2998 colon and 13.5% in the assay with KM12 colon.
`COc1cc(/C=C/C(=O)N2CCN(C(=O)c3cc(OC)c(OC)c(OC)c3)CC2)ccc1OCCCOc1cc2c(cc1OC)C(=O)N1CCC[C@H]1C=N2`: the growth in the assay with SR leukemia was -15.4% (active); in the assay on RPMI-8226 leukemia it was 15.2%; in the assay on OVCAR-8 ovarian it was 14.1%; in the assay with OVCAR-5 ovarian it was 8.34% (active); in the assay on SK-OV-3 ovarian it was 20.3%; in the assay on IGROV1 ovarian it was -57.9% (active). Further, the growth is -11.9% (active) with OVCAR-3 ovarian; -2.23% (active) in the assay with HS 578T breast; 78.6% in the assay on NCI/ADR-RES ovarian; 7.16% (active) in the assay with T-47D breast; -55.9% (active) with BT-549 breast; 4.48% (active) in the assay with SW-620 colon. Further, the growth in the assay with MCF7 breast was 7.86% (active); with HCT-116 colon it was 7.83% (active); with HCC-2998 colon, -39% (active); in the assay on KM12 colon, -19.5% (active).
For `O=C(/C=C/c1ccccc1Cl)c1cccc(OCCCCOc2cccc(C(=O)/C=C/c3ccccc3Cl)c2)c1`, the growth in the assay with SR leukemia is 81%; in the assay with RPMI-8226 leukemia it was -6.16% (active); with OVCAR-8 ovarian, 99.9%; in the assay with OVCAR-5 ovarian, 101%; with IGROV1 ovarian, 92.8%; with OVCAR-3 ovarian it was 112%. Further, the growth in the assay on HS 578T breast is 106%; in the assay with NCI/ADR-RES ovarian, 103%; with T-47D breast it was 91.2%; in the assay on BT-549 breast, 116%; with SW-620 colon, 99%; with MCF7 breast, 51.7%. For the same molecule, the values for the growth in the assay with HCT-116 colon, in the assay on HCC-2998 colon and in the assay on KM12 colon were 50.1%, 104% and 101%, respectively.
`Cc1ccc(Cc2cnc(NC(=O)/C=C/c3ccc(C)o3)s2)cc1`: the growth in the assay on SR leukemia is 16.2%; in the assay on RPMI-8226 leukemia, 26.8%; in the assay on OVCAR-5 ovarian, 60.3%; with OVCAR-4 ovarian, 73.4%; in the assay with SK-OV-3 ovarian, 42.9%; in the assay with IGROV1 ovarian, 42.2%. Further, the growth with OVCAR-3 ovarian is -8.25% (active); in the assay with HS 578T breast, 30.7%; with NCI/ADR-RES ovarian, 33.9%; in the assay on T-47D breast it was 35.5%; in the assay on BT-549 breast, 72.3%; in the assay with MDA-MB-435 melanoma it was -52.5% (active). For the same molecule, the growth with SW-620 colon is 22.7%; in the assay with MCF7 breast, 12.3%; in the assay on HCT-116 colon, 27.7%; in the assay on HCC-2998 colon, 65.2%; in the assay with KM12 colon, 16.5%.
Turning to `O=C(O)CCCCCCCCCCN1C(=O)/C(=C2/C(=O)N(CC(=O)O)c3ccc(Br)cc32)SC1=S`, the growth with SR leukemia was 57.6%; with RPMI-8226 leukemia, 79.3%; in the assay on OVCAR-5 ovarian it was 106%; with OVCAR-4 ovarian it was 95%; in the assay with SK-OV-3 ovarian, 96.6%; in the assay with IGROV1 ovarian, 74.3%. Also, the growth was 87.9% in the assay with OVCAR-3 ovarian; 85% in the assay on HS 578T breast; 96.7% with NCI/ADR-RES ovarian; 77.9% in the assay on T-47D breast; 105% in the assay with BT-549 breast; 102% in the assay with MDA-MB-435 melanoma. Besides, the growth is 106% in the assay with SW-620 colon; 82.9% in the assay on MCF7 breast; 87.2% in the assay on HCT-116 colon; 115% in the assay with HCC-2998 colon; 40.2% with KM12 colon.
For `Nc1nc(N(Cc2ccccc2)c2ccccc2)c2cn[nH]c2n1`, the growth with SR leukemia was 4.11% (active); in the assay on RPMI-8226 leukemia it was 58.5%; in the assay on OVCAR-5 ovarian it was 100%; in the assay on OVCAR-4 ovarian, 78.6%; with SK-OV-3 ovarian, 95.6%; with IGROV1 ovarian, 80.7%. For the same molecule, the growth in the assay on OVCAR-3 ovarian was 76.7%; with HS 578T breast it was 58.2%; with NCI/ADR-RES ovarian, 59.9%; with T-47D breast it was 44.4%; with BT-549 breast, 68.2%; in the assay on MDA-MB-435 melanoma, 9.3% (active). The growth was 25% with SW-620 colon; 43.8% in the assay on MCF7 breast; 40.9% with HCT-116 colon; 71.2% in the assay on HCC-2998 colon; 35.1% with KM12 colon.
As to `O=S(Nc1ccccc1)c1ccc(Cl)cc1` (stereo not drawn), the growth with SR leukemia is 78.8%; in the assay on RPMI-8226 leukemia it was 99.3%; in the assay on OVCAR-5 ovarian it was 109%; with OVCAR-4 ovarian it was 95.5%; in the assay on SK-OV-3 ovarian, 109%; in the assay on IGROV1 ovarian it was 105%. In addition, the growth was 112% in the assay with OVCAR-3 ovarian; 84.6% with HS 578T breast; 106% in the assay on NCI/ADR-RES ovarian; 90.7% in the assay with T-47D breast; 110% in the assay with BT-549 breast; 90.4% in the assay with MDA-MB-435 melanoma. In addition, the growth in the assay on SW-620 colon was 86.8%; in the assay with MCF7 breast, 101%; in the assay on HCT-116 colon, 92.1%; in the assay with HCC-2998 colon it was 95.4%; in the assay on KM12 colon, 109%.
`N#CC1=C(N)Oc2c(sc3c(F)cccc23)C1c1ccc([N+](=O)[O-])cc1` (stereo not drawn): the growth in the assay on SR leukemia was 5.1% (active); in the assay with RPMI-8226 leukemia, -9.41% (active); in the assay on OVCAR-8 ovarian, -21.6% (active); with OVCAR-5 ovarian it was -14.6% (active); with SK-OV-3 ovarian, -7.03% (active); in the assay on IGROV1 ovarian, -26% (active). For the same molecule, the growth was -55.1% (active) in the assay with OVCAR-3 ovarian; -26.1% (active) with HS 578T breast; -14.2% (active) in the assay with NCI/ADR-RES ovarian; -3.63% (active) in the assay with T-47D breast; -48.3% (active) with BT-549 breast; -33.7% (active) in the assay on SW-620 colon. Further, the growth is -18.1% (active) in the assay with MCF7 breast, -84.8% (active) in the assay with HCT-116 colon, -40.8% (active) in the assay on HCC-2998 colon and -32.4% (active) with KM12 colon.

These data come from PubChem BioAssay (NCI).
